Laboratory results: PubChem BioAssay (NCATS)
Results filed as inconclusive are left out. Entries that show only a call come without a potency. Unmarked numbers belong to inactive results. Calls of active or inactive are those of the source. The call rests on the fitted dose curve; in most records, active means well fitted cell-killing curve with a large enough effect; inconclusive means small, poorly fitted or top-dose-only effect, or effect the other way; inactive means flat fitted curve, though single readings scatter.

Test system: CASKI
Experiment: Primary qHTS to identify gynecologic anti-cancer compounds using libraries of approved drugs and bioactive compounds (AID 1345084); further: nearly all actives have a fitted effect of over 55% in size
Details: Gynecologic cancer cell panel viability, ATPlite luminescence, 48 h; series mostly up to 57.5 µM
In short: (§1)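 In this quantitative HTS, cell killing is estimated from loss of ATP-dependent luciferase light. Cells see five compound concentrations over a 48 h exposure.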

Row | Compound | outcome
1 | C/C(=C/CO)CC[C@H]1[C@]2(C)C[C@H](O)CC(C)(C)[C@H]2CC[C@]1(C)O | inactive
2 | C[C@@H]1O[C@@H](O[C@@H]2\C=C/C=C\C=C/C=C\C[C@H](C)OC(=O)/C=C\[C@H]3O[C@@H]3C[C@H](O)C[C@]3(O)C[C@@H](O)[C@@H](C(=O)O)[C@H](C2)O3)[C@H](O)[C@H](N)[C@@H]1O | inactive
3 | COc1cc(C)c(C(=O)O[C@@H]2[C@H](O)[C@@H](CO)O[C@H]2n2ccc(=O)[nH]c2=O)c(OC)c1 | inactive
4 | C=C(CCO)C(=O)OCC1OCC(OC(=O)C(=C)CCO[C@@H]2O[C@H](CO)[C@@H](O)[C@H](O)[C@H]2O)C(O)C1O (stereo not given in full) | inactive
5 | COc1ccc(/C=C/C(=O)N2CCCC2)cc1 | inactive
6 | C[C@@H]1O[C@@H](OC[C@H]2O[C@@H](OCc3ccccc3)[C@H](O)[C@@H](O)[C@@H]2O)[C@H](O)[C@H](O)[C@H]1O | inactive
7 | CC(=O)O[C@@H]1C=C2[C@H](CC[C@@]3(C)[C@@]2(O)CC[C@H]2Cc4c([nH]c5ccccc45)[C@@]23C)O[C@@H]1C(C)(C)O | inactive
8 | Cc1cc(Cn2cnc3c2CC(C(=O)O)N(C(=O)C(c2ccccc2)c2ccccc2)C3)ccc1N(C)C (stereo not given) | inactive

Test system: Es-2
Experiment: as above
Details: Gynecologic cancer cell panel viability, ATPlite luminescence, 48 h; series mostly up to 57.5 µM
In short: as §1

Row | Compound | Potency | activity change, negative = cytotoxicity
9 | COc1cccc(Cn2ncc3c4sc(S(C)=O)cc4n(C)c3c2=O)c1 (stereo not given) | inactive | 
10 | CC(C)CC(=O)O[C@@H]1O[C@H](CO)[C@@H](O[C@H]2O[C@H](C)[C@@H](N[C@H]3C=C(CO)[C@@H](O[C@H]4O[C@H](CO)[C@@H](O[C@H]5O[C@H](CO)[C@@H](O[C@H]6O[C@H](CO)[C@@H](O)[C@H](O)[C@H]6O)[C@H](O)[C@H]5O)[C@H](O)[C@H]4O)[C@H](O)[C@H]3O)[C@H](O)[C@H]2O)[C@H](O)[C@H]1O |  | -3.07% [at 11.6 µM]
11 | COc1ccc(C2COc3cc(O)ccc3C2)c(O)c1OC (stereo not given) | inactive | 
12 | CCN1CCN(C(=O)N[C@@H](C(=O)N[C@@H]2C(=O)N3[C@@H]2SC(C)(C)[C@@H]3C(=O)O)c2ccccc2)C(=O)C1=O | inactive | 
13 | COc1ccc(/C=C/C(N)=O)cc1OC | inactive | 
14 | N[C@@H](CC(=O)Nc1ccc(Oc2cc(F)c(F)cc2Br)cc1)C(=O)O | inactive | 
15 | COc1cc(O)cc2c1C(=O)OC(C)C2 (stereo not given) | inactive | 
16 | COc1cc(/C=C/C(=O)O[C@@H]2C[C@](O)(C(=O)O)C[C@@H](O)[C@H]2O)ccc1O | inactive | 
17 | Cc1cn(C[C@H](N)C(=O)O)c(=O)n(Cc2ccsc2C(=O)O)c1=O | inactive | 
18 | CC(O)C1CCC2C3CCC4CC(OC5OC(C(=O)O)C(O)C(O)C5O)CCC4(C)C3CCC12C (stereo not given) | inactive | 
19 | C/C=C1/[C@H](O[C@@H]2O[C@H](CO)[C@@H](O)[C@H](O)[C@H]2O)OC=C2C(=O)O[C@@H]3C[C@@H](C(C)CO)[C@H](COC(=O)C[C@H]21)[C@H]3C (stereo not given in full) | inactive | 
20 | COc1ccc(NC(=O)c2ccc(-c3ccc(C(N)=O)cc3C)cc2)cc1N1CCN(C)CC1 | inactive | 
21 | Cc1cccc(-c2nn3c(c2-c2ccnc4ccc(C(N)=O)cc24)CCC3)n1 | inactive | 
22 | CC1(C)CC[C@]2(C(=O)OC3OC(CO)C(O)C(O)C3O)CC[C@]3(C)C(=CCC4[C@@]5(C)C[C@@H](O)[C@H](OC6OC(C(=O)O)C(O)C(O)C6O)C(C)(C)C5CC[C@]43C)[C@@H]2C1 (stereo not given in full) |  | -0.905% [at 11.6 µM]
23 | O=C(NCC(=O)N1CCCC1)Nc1ccc2ccccc2c1 | inactive | 
24 | O=C(c1c2ccccc2cc2ccccc12)N1CCC(N2CCC[C@@H](C(=O)N3CCOCC3)C2)CC1 | inactive | 
25 | CC(C)c1ccc2c(c1)C(O)CC1C(C)(CO)CCCC21C (stereo not given) | inactive | 
26 | C=CCc1cc(OC)c(OC(C)C(O)c2ccc(O)c(OC)c2)c(OC)c1 (stereo not given) | inactive | 
27 | COc1cc(O)cc(O[C@@H]2O[C@H](CO)[C@@H](O[C@@H]3OC[C@](O)(CO)[C@H]3O)[C@H](O)[C@H]2O)c1OC | inactive | 
28 | CC1(C)COC(=O)[C@@H]1O[C@@H]1O[C@H](CO)[C@@H](O)[C@H](O)[C@H]1O | inactive | 
29 | C[C@@H]1O[C@@H](O[C@H]2[C@@H]3C=CO[C@@H](O[C@@H]4O[C@H](CO)[C@@H](O)[C@H](O)[C@H]4O)[C@@H]3[C@@]3(CO)O[C@@H]23)[C@H](O)[C@H](O)[C@H]1OC(=O)/C=C/c1ccc(O)cc1 | inactive | 
30 | Cc1c(NC(=O)N2CCOCC2)ccc2c1c1ccccc1n2C(C)C | inactive | 
